# Rows were chosen to be rich in hits. Some 2.5% of all compounds tested hit in one or more screens of this group.
# GRK2 inh: human GRK2 inhibition via aptamer displacement; P25098; bead flow cytometry, FAM-aptamer displacement from GRK2; inhibition of aptamer binding, % at 10 µM; actives 0.59% (n = 330,000);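 active means inhibition of aptamer binding above 40%, roughly 3 SD of noise, on plates passing a quality check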;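 further: median bead fluorescence of bound FAM aptamer so fluorescent compounds give negative values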
# MEKK2wt PB1 HTS: raises or lowers MEK5 binding to wildtype human MEKK2 PB1 domain; Q9Y2U5; bead flow cytometry, Alexa488-MEK5 binding to MEKK2 WT; actives lie on both sides; binding response (% of control), % at 10 µM; actives 1.1% (n = 290,000); in the data active means binding response below about 67% or above about 130%
# MEKK2mut PB1 HTS: signal of MEK5 binding to mutant human MEKK2 PB1 domain; bead flow cytometry, Alexa488-MEK5 binding to MEKK2 mutant; AID 1530; percent response, % at 10 µM; actives 0.35% (n = 290,000); in the data active means percent response above about 24%, passing the limit was not always enough
# MEKK3 PB1 HTS: MEKK3-MEK5 PB1 interaction, increase or decrease; AID 1529; actives 1.4% (n = 290,000); bead-based flow cytometry, Alexa488-MEK5 binding to MEKK3; actives lie on both sides; 0 = blocked by unlabeled MEK5, 100 = vehicle; binding response (% of control), % at 10 µM; Q99759;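 active means binding response more than 3 SD above or below the average of its plate-row segment, actives on both sides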;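 further: Alexa488 bead fluorescence after subtracting the streptavidin-only scavenger bead signal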
# Target sequence (Q99759 whole entry, looked up): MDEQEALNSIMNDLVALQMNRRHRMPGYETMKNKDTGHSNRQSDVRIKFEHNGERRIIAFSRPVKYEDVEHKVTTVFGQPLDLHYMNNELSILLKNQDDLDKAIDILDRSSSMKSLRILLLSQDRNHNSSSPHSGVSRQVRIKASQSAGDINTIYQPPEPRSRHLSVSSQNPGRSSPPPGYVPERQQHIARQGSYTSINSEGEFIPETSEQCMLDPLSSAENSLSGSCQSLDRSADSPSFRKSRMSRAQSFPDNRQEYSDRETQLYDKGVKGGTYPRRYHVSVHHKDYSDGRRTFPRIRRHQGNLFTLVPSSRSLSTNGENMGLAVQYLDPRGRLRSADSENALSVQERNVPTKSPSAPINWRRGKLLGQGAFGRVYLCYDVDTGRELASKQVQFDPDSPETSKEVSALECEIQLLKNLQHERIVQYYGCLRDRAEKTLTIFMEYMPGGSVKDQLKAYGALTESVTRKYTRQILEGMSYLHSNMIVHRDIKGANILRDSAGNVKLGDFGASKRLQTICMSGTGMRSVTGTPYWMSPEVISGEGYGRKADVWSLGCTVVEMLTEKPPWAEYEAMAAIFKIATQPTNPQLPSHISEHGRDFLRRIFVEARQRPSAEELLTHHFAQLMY
# MEKK2wt confirm: raises or lowers MEK5 binding to wildtype human MEKK2, retest. actives 2.4% (n = 5,900). shares compounds with MEKK3 PB1 HTS. AID 1892. bead flow cytometry, Alexa488-MEK5 binding to MEKK2 WT; actives lie on both sides. binding response (% of control), % at 10 µM; in the data active means binding response below about 16% or above about 210%; inactive means in between
# MEKK2mut-MEK5: signal of MEK5 binding to mutant human MEKK2, retest; shares compounds with MEKK3 PB1 HTS; AID 1893; percent response, % at 10 µM; actives 2% (n = 5,900); bead flow cytometry, Alexa488-MEK5 binding to MEKK2 mutant; in the data active means percent response mostly above about 71%, no sharp cut-off; inactive means mostly below about 38%;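 further: higher means compound restores mutant binding toward wildtype level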
# MEKK3 confirm: confirmation of inhibitors of MEK5 binding to human MEKK3 | bead flow cytometry, Alexa488-MEK5 binding to MEKK3; stronger effect = lower value | binding response (% of control), % at 10 µM | shares compounds with MEKK3 PB1 HTS | actives 1.8% (n = 5,900);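 active means binding response below 72% of control, or above a set upper limit, though filed actives all read lower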;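 further: 100% = DMSO only wells and 0% = binding blocked by excess unlabeled MEK5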
# Numbers without * were called inactive; . = no result given; [ ] = dose if it differs, or a comment.
SMILES,GRK2 inh,MEKK2wt PB1 HTS,MEKK2mut PB1 HTS,MEKK3 PB1 HTS,MEKK2wt confirm,MEKK2mut-MEK5,MEKK3 confirm
COc1ccc(CC(=O)NNC(=O)c2cccnc2)cc1OC,1.0,97.0,2.0,109.0,.,.,.
CCOC(=O)c1c(C)n(CC)c2ccc(OC(=O)c3ccc([N+](=O)[O-])cc3)cc12,0.0,98.0,-1.0,96.0,.,.,.
O=c1[nH]c(CN2CCN(S(=O)(=O)/C=C/c3ccccc3)CC2)nc2ccccc12,0.0,96.0,0.0,101.0,.,.,.
Cc1ccc(C2=NN(S(C)(=O)=O)C(c3ccc4c(c3)OCO4)C2)cc1 (stereo not drawn),0.0,.,25.0,10.0*[inhibitor],98.0,-6.0,96.0
CCOC(=O)C1=NN(C(C)=O)C2(CC(=O)N(c3cccc(C)c3)C2=O)C1 (stereo not drawn),0.0,104.0,0.0,139.0*,105.0,-3.0,103.0
COc1cc(C(=O)Oc2cc(C)cc(C)c2)cc(OC)c1OC,0.0,110.0,13.0,112.0,.,.,.
O=C(COC(=O)[C@@H]1CCCN1S(=O)(=O)c1ccc(Cl)cc1)NC1CCS(=O)(=O)C1 (stereo partly drawn),1.0,.,.,.,.,.,.
O=C(NC(c1ccccc1)c1ccccc1)c1ccc(Br)o1,0.0,108.0,3.0,105.0,.,.,.
COc1ccc(COc2cc(-c3cccc(OC)c3)nc3ccc(NC(=O)c4ccc(N(C)C)cc4)cc23)cc1,.,95.0,3.0,100.0,.,.,.
COc1ccc(C2CC(=O)Oc3c(C(CCN4CCCC(C)C4)c4ccc(N(C)C)cc4)c(OC)cc(OC)c32)cc1 (stereo not drawn),0.0,152.0*,17.0,105.0,140.0,22.0,103.0
Cc1ccccc1-c1nn(-c2ccc(F)cc2F)cc1CNCCN(C)C,0.0,150.0*,23.0,86.0,144.0,30.0,106.0
CCCN1CCN(CCCNC(=O)c2cc3c(=O)[nH]c4ccc(C)cc4c3s2)CC1,0.0,75.0,-9.0,67.0*[inhibitor],108.0,-4.0,101.0
OCCC1CN(Cc2cccc3c2OCO3)CCN1Cc1ccccc1 (stereo not drawn),2.0,104.0,8.0,104.0,.,.,.
CCOc1ccc(/C=C/C(=O)NCc2ccccc2)cc1,.,108.0,0.0,137.0*,109.0,11.0,109.0
CC(=O)Nc1nc(C)c(C(C)(C)C)s1,0.0,90.0,-17.0,88.0,.,.,.
O=C(Cc1cccc2ccccc12)N/N=C/c1ccc(F)cc1,0.0,113.0,6.0,122.0*,95.0,2.0,96.0
O=C(Cn1cnc2ccccc2c1=O)Nc1nnc(SCc2ccc(Cl)cc2)s1,0.0,32.0*[inhibitor],-12.0,35.0*[inhibitor],107.0,7.0,107.0
COc1ccc(/C(C)=N\NS(=O)(=O)c2ccccc2)cc1OC,1.0,110.0,1.0,132.0*,99.0,-1.0,105.0
C=CCn1c(C)cc(C(=O)CSc2ccc(NC(C)=O)cc2)c1C,0.0,112.0,8.0,110.0,.,.,.
CC(C)(C)c1ccc(C(=O)N/C(=C\c2ccco2)C(=O)O)cc1,3.0,99.0,0.0,102.0,.,.,.
Cc1ccc(N/C(CSC(N)=O)=N\S(=O)(=O)c2ccc(C)cc2)cc1,0.0,121.0,6.0,128.0*,98.0,-5.0,100.0
O=C(Nc1ccc(Cl)c(Cl)c1)Nc1ccc(N2CCCC2)c(S(=O)(=O)Nc2ccccc2Cl)c1,0.0,44.0*[inhibitor],44.0,107.0,102.0,4.0,104.0
Cc1ccc2c(Cl)c(C)c(N3CCCCC3)nc2n1,1.0,105.0,1.0,131.0*,106.0,3.0,106.0
CCCc1cc2c(=O)c(-c3ccccn3)c(C)oc2cc1O,3.0,93.0,-12.0,75.0*[inhibitor],103.0,-3.0,100.0
O=C(NCc1ccccc1)N[C@@H](Cc1ccccc1)C(=O)O,4.0,98.0,3.0,99.0,.,.,.
SMILES,GRK2 inh,MEKK2wt PB1 HTS,MEKK2mut PB1 HTS,MEKK3 PB1 HTS,MEKK2wt confirm,MEKK2mut-MEK5,MEKK3 confirm
Cc1ccc(NS(=O)(=O)N(C)C)cc1,2.0,81.0,-4.0,71.0*[inhibitor],99.0,-4.0,102.0
O=C(Nc1ccccc1Cl)N1CCN(C/C=C/c2ccccc2)CC1,0.0,99.0,-2.0,97.0,.,.,.
Cc1c(C(=O)OC(C)CCN(C)C)oc2ccccc12 (stereo not drawn),0.0,91.0,0.0,94.0,.,.,.
Cc1ccc(CNC(=O)CN2C(C)CCCC2C)cc1 (stereo not drawn),2.0,62.0*[inhibitor],-15.0,56.0*[inhibitor],104.0,4.0,102.0
O=C(CSc1ccc2ccccc2n1)NCc1ccc2c(c1)OCO2,0.0,95.0,-3.0,105.0,.,.,.
O=S(=O)(/C=C/c1ccccc1)Nc1ccc(N2CCOCC2)cc1,8.0,107.0,7.0,101.0,.,.,.
O=c1cc(N2CCC3(CC2)OCCO3)[nH]c(=O)n1-c1ccc(Br)cc1,.,102.0,2.0,51.0*[inhibitor],97.0,-2.0,102.0
Cc1ccc(C(=O)N/C(=C\C=C\c2ccccc2)C(=O)NCc2ccco2)cc1,0.0,107.0,0.0,146.0*,96.0,-5.0,101.0
CN(C)N=Nc1ccc(S(=O)(=O)NC(Cc2ccccc2)C(=O)O)cc1 (stereo not drawn),2.0,108.0,5.0,108.0,.,.,.
COc1ccc(C(=O)c2cc3c(cc2[N+](=O)[O-])OCCO3)cc1,0.0,98.0,3.0,100.0,.,.,.
COC(=O)/C(C(C)=O)=C(\C=C\N(C)C)N(C)C,3.0,98.0,-1.0,97.0,.,.,.
CC1(N2CCCCC2)C(=O)c2ccccc2C1=O,0.0,106.0,0.0,138.0*,106.0,2.0,103.0
Cn1c(CS(=O)Cc2c(Cl)cccc2Cl)nnc1SCc1ccc(Cl)cc1 (stereo not drawn),2.0,50.0,-26.0,34.0*[inhibitor],105.0,3.0,105.0
CC(=O)Nc1ccc(OC(=O)c2c(-c3ccccc3Cl)noc2C)cc1,0.0,106.0,1.0,144.0*,102.0,0.0,99.0
Cc1sc2nc(CSCC(=O)Nc3ccc(C(=O)N(C)C)cc3)[nH]c(=O)c2c1C,4.0,.,.,.,.,.,.
Cc1cccc(Cn2cnc3ccccc32)c1,1.0,109.0,4.0,101.0,.,.,.
CCN1CCN(c2cc(C)c3cc(NC(=O)c4ccc(C)c(C)c4)ccc3n2)CC1,0.0,160.0*,22.0,109.0,153.0,24.0,104.0
CC1CC(C)CN(C(=O)COC(=O)c2cccc([N+](=O)[O-])c2)C1 (stereo not drawn),0.0,50.0,-16.0,48.0*[inhibitor],100.0,-4.0,106.0
Cc1ccc(S(=O)(=O)N2CCN(C(=O)c3cc4c(s3)CCCC4)CC2)cc1,1.0,.,.,.,.,.,.

# Screens as filed in PubChem.
